SMILES strings stand for the structures. Where “and” joins values, the source holds several entries; their conditions need not be identical. Identical values can stand only once. About 83,000 compounds went through this panel and 20% of them were active in at least one assay; those are over-represented in the sample as a whole.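 Interpretation: 100, growth as untreated; towards 0, rising growth inhibition; 0, no net growth; 0 to -100, cell death. Compounds scoring below 10 were considered active.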 Calls of active or inactive are those of the source.

The subject of the first test is NCI-H460 lung. Briefly: NCI-60 one-dose screen, 48 h (100 = growth as untreated, 0 = no growth, -100 = all killed). The note with it: 0.0025 µM. Here is the method: Growth inhibition of the NCI-H460 human Non-Small Cell Lung tumor cell line is measured as a screen for anti-cancer activity. Cells are grown in 96 well plates and exposed to the test compound for 48 hours. Compounds are tested at a single concentration, which is 10^-5 M for most compounds. The reported endpoint is percent growth (GI% or GIPRCNT), where numbers from 0 - 100% represent growth inhibition, and numbers from -100% - 0 represent cell death. For example, a value of 40 represents 60% growth inhibition. A value of 0 means no net growth occurred over the course of the experiment. A value of -40 indicates 40% of cells at the beginning of the experiment died by the end of the experiment. A value of -100 means all cells are dead at the end of the experiment.
NCI-60 Human Tumor Cell Lines Screen was performed using the standard one-dose NCI protocol, which is described in more detail at https://dtp.cancer.gov/discovery_development/nci-60/default.htm.
Compounds with GIPRCNT values below 10 were considered active. Activity score was based on GIPRCNT using the following formula: […]
Score is 0 for GIPRCNT values of 100 or above, 50 for GIPRCNT values of 0, and 100 for GIPRCNT values of -100.
Take `COc1cccc2c1C(=O)c1c(O)c3c(c(O)c1C2=O)C[C@@](O)(C(=O)CO)C[C@@H]3OC1CC(N)C(O)C(C)O1` (stereo not given in full): the growth is 73.4% (inactive).

The same test, now with this note: 1 µM.
Consider `COc1cccc2c1C(=O)c1c(O)c3c(c(O)c1C2=O)C[C@@](O)(C(=O)CO)C[C@@H]3OC1CC(N)C(O)C(C)O1` (stereo not given in full), for which the growth is -31.1% (active).

The test is the same for the next values; noted with them: 2.5 µM.
As for `COc1cccc2c1C(=O)c1c(O)c3c(c(O)c1C2=O)C[C@@](O)(C(=O)CO)C[C@@H]3OC1CC(N)C(O)C(C)O1` (stereo not given in full), the growth is 9.19% (active).

Staying with this test, now noted: 10 µM.
On to `CCO/C=C1\SC(=S)N(c2cccc(O)c2)C1=O`, for which the growth was 106% (inactive).

With `NC(=O)SCC(=O)NNc1ccccc1`, the growth is 98.8% (inactive). Same read-out and setting: to `CCCCCC(C)c1ccc(O)c(C)c1` (stereo not given) belongs 107% (inactive); to `CC[N+](CC)=c1ccc2nc3c(cc(N)c4ccccc43)oc-2c1`, -57.4% (active); to `CC(=O)Nc1cc(C)ccc1C`, 106% (inactive). On to `CSC1SCC2C(=O)N(C)C(C(C)C)C(=O)OCC(NC(=O)c3cnc4ccccc4n3)C(=O)NC(C)C(=O)N(C)C1C(=O)N(C)C(C(C)C)C(=O)OCC(NC(=O)c1cnc3ccccc3n1)C(=O)NC(C)C(=O)N2C` (stereo not given), for which the growth is 4.33% (active). The same measure, in the same setting: to `CCN1/C(=C/C=C/C=C/c2sc3ccccc3[n+]2CC)Sc2ccccc21` belongs -69.7% (active).

Consider `COc1cccc2c1C(=O)c1c(O)c3c(c(O)c1C2=O)C[C@@](O)(C(=O)CO)C[C@@H]3OC1CC(N)C(O)C(C)O1` (stereo not given in full), for which the growth is 0.571% (active). Still for that read-out and setting: to `O=C1C=C(O)c2ccccc2C1=O.[Ag]` belongs 94.7% (inactive). Still for that read-out and setting: to `Clc1cc(Cl)c(Cl)nn1` belongs 99% (inactive); to `NNc1c2ccccc2nc2ccccc12`, 10% (inactive).

Consider `CO[C@H](C(=O)[C@@H](O)[C@@H](C)O)[C@@H]1Cc2cc3cc(OC4CC(OC5CC(O)C(O)C(C)O5)C(O)C(C)O4)c(C)c(O)c3c(O)c2C(=O)[C@H]1OC1CC(OC2CC(OC3CC(C)(O)C(O)C(C)O3)C(O)C(C)O2)C(O)C(C)O1` (stereo not given in full), for which the growth was 2.6% (active).

For `Nc1nc(=S)c2ncn(C3OC(CO)C(O)C3O)c2[nH]1` (stereo not given), the growth was 120% (inactive) and 9.3% (active).

`O=c1ccn(C2CC(O)C(COC(c3ccccc3)(c3ccccc3)c3ccccc3)O2)c(=O)[nH]1` (stereo not given): the growth was 91.2% (inactive).

Consider `CCCC1CCC(=C2C(=O)CCC2=O)O1` (stereo not given), for which the growth is 101% (inactive) and 113% (inactive).

Take `CC1=CC(C)=Nc2ccc(Cl)cc2N1`: the growth was 101% (inactive). The same measure, in the same setting: to `O=C1C=CC(=CC=C2C=CN(CCCCCCCCCCCO)C=C2)C=C1` belongs 17.5% (inactive); to `OCC(O)C(O)C(O)C(/C=N/Nc1ccccc1)=N/Nc1ccccc1` (stereo not given), 89.9% (inactive); to `Nc1ccc2cc3ccc(N)cc3nc2c1`, 102% (inactive) and 0.17% (active). `CCCCCCCCCCCCSC(=NC)NC`: the growth is 4.19% (active) and 42.7% (inactive).

Consider `Clc1ccc(/C=C/c2ccccn2)c(Cl)c1`, for which the growth was 95.2% (inactive). For the compound `O=C(/C=C/c1cccnc1)c1ccccc1`, the growth was 87.6% (inactive). For `CCN(CC)c1ccc(NC(C(=O)c2ccccc2)c2ccccc2)cc1` (stereo not given), the growth was 80.4% (inactive). Same read-out and setting: to `CCCCCCCCCCCC[N+](C)(C)Cc1ccccc1` belongs 71.9% (inactive); to `Nc1c2ccccc2nc2ccccc12`, -11.2% (active) and 2.59% (active) and 12% (inactive); to `CS(=O)(=O)OC1CC(n2ccc(=O)[nH]c2=O)OC1COC(c1ccccc1)(c1ccccc1)c1ccccc1` (stereo not given), 112% (inactive). Still for that read-out and setting: to `CC(C)(C)CC(C)(C)c1ccc(OCCO)cc1` belongs 117% (inactive). The same measure, in the same setting: the same measure for `O=C(Nc1ccc(C(=O)O)c(O)c1)c1ccccc1`: 109% (inactive); for `COC1OCC(O)C(O)C1O` (stereo not given): 104% (inactive); for `Oc1ccc(N=Nc2ccccn2)c(O)c1`: 8.17% (active).

On to `O=C1NC(=O)c2cc([N+](=O)[O-])ccc21`, for which the growth is 105% (inactive). Still for that read-out and setting: the same measure for `COC(=O)C1C(O)C(C)C(O)C(C)C=C(C)C2=C3C(=C(C)C(=O)c4c(O)c(c(C)c(OC(C)=O)c43)NC(=O)C(C)=C/C=C\C(C)C(O)C(C)C1O)OCO2` (stereo not given): 114% (inactive); for `Cc1nc(N=C(N)N)nc2ccc3ccccc3c12`: -44.4% (active); for `O=C(O)COc1ccc(OCC(=O)O)cc1`: -17.8% (active).

Regarding `COc1c(O)cc2oc3cc(O)c(CC=C(C)C)c(O)c3c(=O)c2c1CC=C(C)C`, the growth is 28.4% (inactive). Same read-out and setting: to `CC(=O)OCC(OC(C)=O)C(OC(C)=O)C(OC(C)=O)C(OC(C)=O)C(/C=N/Nc1ccccc1)=N/Nc1ccccc1` (stereo not given) belongs 65.2% (inactive).

Staying with this test, now noted: 100 µM.
`O=c1ccn(C2CC(O)C(COC(c3ccccc3)(c3ccccc3)c3ccccc3)O2)c(=O)[nH]1` (stereo not given): the growth was 39.4% (inactive).

(Values after PubChem BioAssay (NCI).)
